High-throughput results from PubChem BioAssay.
12-LOX inh – blocks human arachidonate 12S-lipoxygenase; P18054; purified 12hLO, xylenol orange hydroperoxide absorbance; Potency, µM (highest dose often 108 µM), usual class: inhibitors; 1.1% of 580,000 active; AID 1671190
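Hydroperoxide product was detected by ferrous iron/xylenol orange as the 573 to 405 nm absorbance ratio. Arachidonic acid at 40 uM (final) was turned over for 30 min at room temperature by 150 nM human 12hLO, pH 7.0 Hepes buffer, after 15 min compound preincubation.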
IL1B secr inh – inflammasome signaling inhibition, IL-1 beta readout; THP-1 LPS/ATP IL-1B secretion, AlphaLISA, 16 h; active compounds read low; activity change, % at 57.5 µM; 4.7% of 360,000 active; in the data active = activity change below about -50%; inconclusive = mostly about -30% to -49%
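THP-1 cells pretreated 1 hr with compounds (up to 57.5 uM final), then stimulated with LPS (250 ng/mL final) plus ATP (1.25 mM final); secreted IL-1B measured by AlphaLISA after 16 hr, decreased signal indicating inhibition.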
TDP1 cell CPT – growth inhibition of DT40 Tdp1-/-;hTDP1 cells with camptothecin (screen for TDP1 inhibitors); chicken DT40 Tdp1-/-;hTDP1 cells + 20 nM CPT, ATP luminescence, 48 h; Potency, µM (top dose mostly 46.2 µM), most hits filed as inhibitors; 12% of 420,000 active; AID 686979; also: nearly all actives have a fitted effect of over 55% in size
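Chicken DT40 Tdp1-/- cells stably complemented with human TDP1 were seeded at 400 cells/well in medium containing 20 nM camptothecin, exposed to pin-transferred compounds, and grown at 37 °C for at least 48 hr. Viability was read as ATP luminescence.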
DT40 TDP1 no CPT – qHTS for Inhibitors of human tyrosyl-DNA phosphodiesterase 1 (TDP1): qHTS in cells in absence of CPT; DT40 Tdp1-/- hTDP1 cells, no CPT, ATP luminescence, 48 h; Potency, µM (doses to about 46.2 µM), hits mostly inhibitors; 15% of 420,000 active; AID 686978, 2013; also: nearly all actives have a fitted effect of over 55% in size
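Growth kinetics read by CellTiter-Glo luminescence after ≥48 hr at 37 °C. Cells: DT40 Tdp1-/- stably carrying human TDP1, 400 per well, compound exposure in the absence of CPT (DMSO vehicle).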
HT1080 IDH1KD tx – toxicity to HT-1080 IDH1 knockdown cells (counter line); HT-1080 IDH1 knockdown viability, ATP luminescence, 48 h; Potency, µM (titrated, usually from 46.1 µM), actives largely listed as cytotoxic; 2% of 360,000 active; AID 686971
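Assay cells: HT-1080 with IDH1 knockdown, 750 per well, RPMI/5% FBS. Exposure: 48 h at 37 °C following 2 h pre-incubation. Read: CellTiter-Glo luminescence; fitted concentration-response, curve class assigned.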
HT1080-NT tox – kills 2HG-producing HT-1080-NT fibrosarcoma cells; HT-1080-NT fibrosarcoma viability, CellTiter-Glo ATP luminescence, 48 h; Potency, µM (series often up to 46.1 µM), most hits filed as cytotoxic; 1.6% of 360,000 active; AID 686970;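 also: NT is the 2HG producing partner of a matched IDH1 knockdown line; nearly all actives have a fitted effect of over 55% in size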
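Viability of the 2HG-overproducing fibrosarcoma line after 48 hours of compound exposure at 37 degrees C was determined by luminescence with CellTiter-Glo, and concentration-effect curves were then fitted and categorized.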
Each line names hits and unclear results; the compound was inactive in the other large screens; ! = not confirmed by another sample. The sample as a whole holds a higher share of hits than the screen did. Unless noted, calls follow the shape of the dose curve; as a rule, active = well fitted curve in the direction sought with a large enough effect; inconclusive = small, poorly fitted or top-dose-only effect, or another doubt; inactive = no such curve, though single readings can be large; an effect the other way counts as inactive or inconclusive.

COCCOC(=O)Cn1nnc2sc(-c3ccccc3)cc2c1=O	12-LOX inh inconclusive (no result: IL1B secr inh, HT1080 IDH1KD tx, HT1080-NT tox)
Cc1nc(SCc2nc3ccccc3[nH]2)c2oc3ccccc3c2n1	TDP1 cell CPT 21µM, DT40 TDP1 no CPT inconclusive, HT1080 IDH1KD tx inconclusive
CC(=O)n1cc(C(C[N+](=O)[O-])SCCN)c2ccccc21 (configuration not stated)	IL1B secr inh -97, TDP1 cell CPT 5.2µM, DT40 TDP1 no CPT 5.2µM, HT1080 IDH1KD tx inconclusive, HT1080-NT tox inconclusive (no result: 12-LOX inh)
COc1ccc(C(=O)Oc2ccc(/C=C(\C#N)c3nc4cc(C)c(C)cc4[nH]3)cc2)cc1	none (no result: IL1B secr inh, TDP1 cell CPT, DT40 TDP1 no CPT, HT1080 IDH1KD tx, HT1080-NT tox)
COc1ccc(-c2cc(NC(C)=O)c3ncc(-c4ccc(OC)c(OC)c4)n3c2)cc1OC	12-LOX inh inconclusive, TDP1 cell CPT 18.4µM, DT40 TDP1 no CPT 14.6µM, HT1080 IDH1KD tx inconclusive, HT1080-NT tox inconclusive
CC(=O)NC(=S)Nc1ccc(NC(=O)COc2ccc(Cl)cc2Cl)cc1	IL1B secr inh inconclusive, TDP1 cell CPT inconclusive, DT40 TDP1 no CPT 6.51µM, HT1080 IDH1KD tx inconclusive, HT1080-NT tox inconclusive
O=C(CCCN1C(=O)/C(=C/c2ccccc2)SC1=S)Nc1ccccc1O	IL1B secr inh -93, TDP1 cell CPT inconclusive, DT40 TDP1 no CPT inconclusive, HT1080 IDH1KD tx inconclusive, HT1080-NT tox inconclusive
O=[N+]([O-])c1ccc2ncnc(N3CCN(Cc4ccc5c(c4)OCO5)CC3)c2c1	TDP1 cell CPT 13µM, DT40 TDP1 no CPT 9.2µM
Cn1ccc(Nc2nccc3c(=O)cc(-c4cccnc4)oc23)n1	none (no result: IL1B secr inh, TDP1 cell CPT, DT40 TDP1 no CPT, HT1080 IDH1KD tx, HT1080-NT tox)
COc1ccccc1NS(=O)(=O)c1cc(NC(=O)C(C)C)ccc1N1CCCCC1	TDP1 cell CPT inconclusive, DT40 TDP1 no CPT inconclusive
Cn1c(=O)cc(SCC(=O)NCc2ccc(F)cc2)c2cc(Cl)ccc21	TDP1 cell CPT 7.3µM, DT40 TDP1 no CPT 13µM (no result: IL1B secr inh, HT1080 IDH1KD tx, HT1080-NT tox)
O=C1S/C(=C/c2ccccc2)C(=O)N1CC(O)Cn1c2ccccc2c2ccccc21 (configuration not stated)	TDP1 cell CPT 23µM, DT40 TDP1 no CPT 23µM
CN(C)c1ccc(/C=N\NC(=O)c2cccc3cc[nH]c23)cc1	TDP1 cell CPT inconclusive, DT40 TDP1 no CPT 6.5µM
Cc1ccc(C2C3=C(CC(C)(C)CC3=O)OC3=C2C(=O)CC(C)(C)C3)cc1	none
CCN1CCN(C(=O)c2ccc3c(c2)N(Cc2ccc(C)cc2)CCS3)CC1	TDP1 cell CPT 21µM, DT40 TDP1 no CPT 23µM
COc1ccc(NC(=O)C2(n3cnnn3)CCCCC2)cc1OC	none (no result: IL1B secr inh, TDP1 cell CPT, DT40 TDP1 no CPT, HT1080 IDH1KD tx, HT1080-NT tox)
CCC1CCCCN1S(=O)(=O)c1ccc(NC(=O)C2CCN(C(=O)c3ccco3)CC2)cc1 (configuration not stated)	DT40 TDP1 no CPT inconclusive, HT1080-NT tox inconclusive
COCC(=O)N1CC[C@H](n2nnc(C(N)=O)c2C(N)=O)C[C@H]1C(=O)N[C@H](Cc1c[nH]c2ccccc12)C(N)=O	none (no result: IL1B secr inh, TDP1 cell CPT, DT40 TDP1 no CPT, HT1080 IDH1KD tx, HT1080-NT tox)
N#Cc1nc(COc2ccc(Br)cc2)oc1N1CCCCCC1	12-LOX inh inconclusive, TDP1 cell CPT 15µM, DT40 TDP1 no CPT 16µM
COc1cc(SC)ccc1C(=O)Nc1ccc(S(=O)(=O)Nc2nccc(C)n2)cc1	TDP1 cell CPT 23µM, DT40 TDP1 no CPT inconclusive (no result: IL1B secr inh, HT1080 IDH1KD tx, HT1080-NT tox)
Cc1ccc(C(=O)NC2CCc3nnc(C4CC4)n3CC2)c(=O)[nH]1 (configuration not stated)	none (no result: IL1B secr inh, TDP1 cell CPT, DT40 TDP1 no CPT, HT1080 IDH1KD tx, HT1080-NT tox)
Cc1ccc(C)c(N2CCN(S(=O)(=O)c3csc(C(N)=O)c3)CC2)c1	TDP1 cell CPT 16µM!, DT40 TDP1 no CPT inconclusive
CCOCCOC(=O)c1[nH]c2c(c1C)C(=O)CC(c1cc(OC)c(OC)c(OC)c1)C2 (configuration not stated)	TDP1 cell CPT 10.3µM, DT40 TDP1 no CPT 9.2µM
Cc1ccc(-c2cc(C(=O)NCc3ccco3)no2)cc1	none
